Assay results taken from PubChem BioAssay AID1508602 (The Scripps Research Institute Molecular Screening Center, 2020).
The whole screen tested about 650,000 compounds, of which about 6,800 (1%) were called active. Only a selection was taken, and actives are over-represented in it overall. Values without a mark were called inactive. Rule as the data show it: active = activation above about 4.9%; inactive = the rest.

Each compound was assayed against G-protein coupled receptor 151 (Homo sapiens) (UniProt Q8TDV0) (assay: activates the human receptor GPR151, primary screen, cell-based, PathHunter beta-arrestin, luminescence (AID 1508602;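 also: 0% = median of compound wells and 100% = cells with positive control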)). Conditions: PathHunter beta-arrestin GPR151 cells, at 11.2 µM, hits give high values.
Chain of G-protein coupled receptor 151 (Homo sapiens) (Q8TDV0 whole entry, looked up): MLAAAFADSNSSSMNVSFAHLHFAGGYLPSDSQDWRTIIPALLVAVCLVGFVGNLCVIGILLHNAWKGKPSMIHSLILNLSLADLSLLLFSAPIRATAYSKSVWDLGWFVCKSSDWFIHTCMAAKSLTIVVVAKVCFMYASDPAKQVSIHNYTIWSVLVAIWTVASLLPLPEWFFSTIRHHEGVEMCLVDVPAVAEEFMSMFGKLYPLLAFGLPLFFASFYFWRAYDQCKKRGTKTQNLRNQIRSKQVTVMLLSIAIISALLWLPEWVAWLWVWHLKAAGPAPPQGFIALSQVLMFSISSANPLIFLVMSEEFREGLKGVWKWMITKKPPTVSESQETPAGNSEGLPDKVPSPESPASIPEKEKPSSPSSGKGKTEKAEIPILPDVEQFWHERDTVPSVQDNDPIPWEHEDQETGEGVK
`O=C(Nc1ccc2c(c1)OCO2)C(c1ccccc1)N(Cc1ccccc1)Cc1ccccc1` (stereo not drawn) showed an activation of -0.714%.
For `O=C(COc1ccc([N+](=O)[O-])cc1)Nc1ccc2oc(-c3cccc(F)c3)nc2c1`, the activation was 6.49% (active).
For `CC/C(=N\N=C1/NC(=O)C(CC(=O)O)S1)c1ccc(C)cc1` (stereo not drawn), the activation was -1.1%.
In the case of `CC1CCN(CCCNc2nc(=S)[nH]c3ccccc23)CC1`, the activation is reported as -3.01%.
For `Cc1ccccc1-c1nc(SCC(=O)NCCc2ccccc2)c2c(=O)n(C)c(=O)n(C)c2n1`, the activation was -0.395%.
For `C=CCc1ccccc1OCCN1CCNCC1`, the activation was 5.95% (active).
`COc1ccccc1N1CCN(C(=O)c2cc(-c3ccc(Cl)c(Cl)c3)nc3ccccc23)CC1` gave an activation of -0.435%.
With `CSc1nc(N)nc2nc[nH]c12` the activation was 16.2% (active).
`Cc1ccc(C2CC(c3cccs3)=NN2C(=O)CSc2nnc(CNC(=O)c3cccs3)n2Cc2ccccc2)cc1` (stereo not drawn) was tested, and the activation was -0.904%.
With `CCOc1ccc(N2C(=O)C3C4c5ccccc5C(C(C)O)(c5ccccc54)C3C2=O)cc1` (stereo not drawn) the activation was 4.96% (active).
In the case of `COc1ccc(N2C(=O)C3CCCN3C2c2cc(OC)c(OC)cc2OC)cc1` (stereo not drawn), the activation is reported as -1.11%.
In the case of `C#CCOc1ccc(C=C2C(=O)NC(=S)NC2=O)cc1Cl`, the activation is reported as -0.112%.
Work on `CN(C)S(=O)(=O)Nc1ccc(N2CCC(NCc3cc4ccccc4[nH]3)CC2)cc1` yielded an activation of -0.741%.
For `CC(Nc1ccc(-c2cccc(C=O)c2)cn1)c1ccc(F)cc1` (stereo not drawn), the activation was 3.31%.
Work on `Cc1ccccc1Nc1nnc(SCC(=O)N(C)C)s1` yielded an activation of -2.99%.
With `O=C(O)CNC(=O)/C=C\c1ccc(Cl)cc1` the activation was 0.187%.
In the case of `COc1nc(Nc2ccccc2)nc(-c2ccc(C(=O)NC3CC3)cc2)n1`, the activation is reported as 0.979%.
In the case of `CCCCN(C)CCCN(Cc1ccco1)C(=S)Nc1ccc(Cl)c(C)c1`, the activation is reported as -0.264%.
For `O=C(NC(c1ccccc1)C(C(=O)c1ccccc1)C(=O)c1ccccc1)OCCc1ccccc1` (stereo not drawn), the activation was -0.699%.
`c1ccc2sc(-c3cnc4ccc(NC5CCOCC5)nn34)cc2c1` was tested, and the activation was 5.94% (active).
`COc1cc(NC(=O)CSc2ncccc2-c2nc3ccccc3[nH]2)cc(OC)c1` was tested, and the activation was -2.5%.
In the case of `Cc1ccc(N2C(=O)CC(NCCc3ccccc3F)C2=O)cc1` (stereo not drawn), the activation is reported as 0.306%.
`O=C(Cc1cccs1)N1CCCCC1c1nc2ccccc2[nH]1` (stereo not drawn) gave an activation of 0.204%.
Compound `CCCCSc1nc2sc3c(c2c(=O)n1-c1ccc(OC)cc1)CCCC3` has an activation of 0.438%.
`CCOC(=O)c1c(NC(=O)Nc2cccc(Cl)c2)sc2c1CCCC2` was tested, and the activation was 0.0535%.
`CCC(CC)C(=O)Nc1cccc(F)c1` showed an activation of 4.27%.
`O=C(O)COc1ccc(NC(=O)/C=C/c2ccco2)cc1` showed an activation of 3.09%.
Compound `CCCCOC(=O)c1ccc(NC(=O)C2C3C=CC(O3)C2C(=O)O)cc1` (stereo not drawn) has an activation of -1.25%.
Compound `CC(=O)Nc1ccc(S(=O)(=O)NC2(C(F)(F)F)C(=O)NC(C)=C2C#N)cc1` (stereo not drawn) has an activation of 0.355%.
With `C#CCN1C(=O)C(O)(CC(=O)c2ccc(Br)cc2)c2ccccc21` (stereo not drawn) the activation was 4.05%.
For `COc1ccc(OC)c(NC(=O)CSc2nnc3[nH]c(=O)c(C)c(C)n23)c1`, the activation was 5.91% (active).
Compound `CCN(CC)CCCNCC(=O)Nc1ncc(C)s1` has an activation of -1.43%.
Compound `Cc1ccc(CNC(=O)CN2C(=O)C3C4C=CC(C4)C3C2=O)o1` (stereo not drawn) has an activation of 0.668%.
`CC(C)C[C@H]1NC(=O)[C@@H]2C[C@H](NCc3cc(F)ccc3F)CN2C1=O` was tested, and the activation was -0.818%.
For `CC(C)c1ccc(CN[C@H]2C[C@H]3C(=O)N[C@@H](COCc4ccccc4)C(=O)N3C2)cc1`, the activation was 5.83% (active).
With `Cc1ccc(/C(O)=C2\C(=O)C(=O)N(c3nnc(C)s3)C2c2cccc(Oc3ccccc3)c2)cc1` (stereo not drawn) the activation was 2.53%.
`COC(=O)c1ccccc1NC(=O)c1ccc(CN(c2ccc(C)c(C)c2)S(C)(=O)=O)cc1` was tested, and the activation was -0.0331%.
For `Cc1nc2nc(SCc3ccc([N+](=O)[O-])cc3)nn2c(C)c1Cc1c(F)cccc1Cl`, the activation was 5.69% (active).
With `CCCc1cc2c(=O)c(-c3ccc4c(c3)OCO4)coc2cc1O` the activation was 0.792%.
With `CN1C(=O)NC(=O)/C(=C\c2ccc(-c3ccc(Br)c(Cl)c3)o2)C1=O` the activation was -0.645%.
`COc1cccc(/C=N/NC(=O)CSc2nc(C)cc(C)n2)c1OC` was tested, and the activation was 1.66%.
`CCN(CC)c1nc(Nc2cc(OC)c(OC)c(OC)c2)nc(N2CCOCC2)n1` was tested, and the activation was 5.49% (active).
Compound `C/C(N)=C1\C(=O)C(=O)N(C)C1c1ccccc1` (stereo not drawn) has an activation of -1.33%.
`Cc1[nH]n(-c2nc3c(c(=O)[nH]2)CCCC3)c(=O)c1CCO` was tested, and the activation was -1.77%.
Compound `CCNC(=O)n1cc(-c2ccnc3ccccc23)c(-c2ccncc2)n1` has an activation of -0.919%.
For `COc1ccc(Nc2ncc(-c3ccc(CO)cc3)n3ccnc23)cc1`, the activation was -0.0468%.
`O=C(N/N=C\c1ccc(I)o1)c1ccc(Br)cc1` showed an activation of 1.14%.
`CCOc1ccc(C(c2sc3nc(C)nn3c2O)N2CCCC2)cc1OC` (stereo not drawn) gave an activation of 0.827%.
In the case of `O=C(CCc1nnc(CCCCc2ccccc2)o1)N1CCC(N2CCSCC2)CC1`, the activation is reported as 7% (active).
`O=C(CNC(=O)c1ccc(NC2CC2)c([N+](=O)[O-])c1)Nc1ccc(F)c(F)c1F` was tested, and the activation was 0.807%.
In the case of `Cc1cccc2cnn(CC(=O)N3CCc4ccccc4C3)c12`, the activation is reported as -2%.
With `Nc1cc(=O)nc(SCC(=O)Nc2nccs2)n1-c1ccc(F)cc1` the activation was 5.12% (active).
In the case of `CCOc1ccc(NC(=O)COc2ccc(C)cc2C)cc1`, the activation is reported as 0.102%.
In the case of `OCCn1c(SCCSc2nc3ccccc3n2CCO)nc2ccccc21`, the activation is reported as -0.408%.
In the case of `CCC(C)C(=O)N1CCc2c(C(=O)NCc3ccsc3)c(OC)cc(=O)n2CC1` (stereo not drawn), the activation is reported as 0.148%.
Work on `NC(=O)NC(=O)COC(=O)/C=C/c1ccccc1Cl` yielded an activation of 1.72%.
Compound `O=C(CCN(Cc1ccc(Cl)cc1)S(=O)(=O)c1ccc(Br)cc1)NO` has an activation of 0.218%.
For `COCCNc1nc2nonc2nc1N1CCCC1c1nccs1` (stereo not drawn), the activation was 1.38%.
`O=C(c1ccccc1)N1CCCCC(Sc2ncnc3sc4c(c23)CCCC4)C1=O` (stereo not drawn) was tested, and the activation was 5.26% (active).
`CNC(=O)c1c(NC(=O)c2ccc(OC)cc2)sc2c1CCCCC2` gave an activation of -1.51%.
`C=CCSc1nnc(-c2cc(N(C)C)nc(N(C)C)n2)n1C` was tested, and the activation was 3.52%.
With `CCOC(=O)c1sc2nc(SCc3ccc(Cl)cc3)n(Cc3cccc(Cl)c3)c(=O)c2c1C` the activation was -0.446%.
With `COc1ccccc1C1CCCN1C(=O)C1CC(Cc2ccc(F)cc2)=NO1` (stereo not drawn) the activation was 1.31%.
For `O=C(Nc1ccc(F)c(Cl)c1)/C(=C/c1cccc([N+](=O)[O-])c1)NC(=O)c1cccs1`, the activation was 0.762%.
`CCOc1ccc(C(=O)Nc2ccccc2I)cc1[N+](=O)[O-]` gave an activation of 2.03%.
With `COc1cc(C(C)=Nc2c(C)n(C)n(-c3ccccc3)c2=O)cc(O)c1OC` the activation was 5.37% (active).
With `COc1ccc(S(=O)(=O)n2nc(-c3cc(OC)cc(OC)c3)cc2N)cc1` the activation was -1.02%.
`CCOC(=O)CNC(=O)/C(=C\c1ccc2c(c1)OCO2)NC(=O)c1ccccc1OC` showed an activation of 2.88%.
In the case of `O=[N+]([O-])c1ccc2ncnc(Nc3cccc(C(F)(F)F)c3)c2c1`, the activation is reported as 5.31% (active).
With `COCCNC(=O)c1cccc(-n2c(=S)[nH]c3cc(Cl)ccc3c2=O)c1` the activation was 1.05%.
In the case of `NC(=O)C1CCN(C(=O)c2ccc(-c3ccccc3)cc2)CC1`, the activation is reported as 5.25% (active).
With `COc1ccccc1C1CCCN1C(=O)C1CCN(c2nc(C)c3ccccc3n2)CC1` (stereo not drawn) the activation was 11.3% (active).
`COc1ccccc1NC(=O)c1sc2ncn(Cc3cccc(Br)c3)c(=O)c2c1C` was tested, and the activation was -1.06%.
`c1ccc(-c2ccc(OCCCNCCN3CCOCC3)cc2)cc1` was tested, and the activation was 7.78% (active).
In the case of `O=C(C1CC12CCN(Cc1c(F)cccc1F)CC2)N1CCN(Cc2ccccc2)CC1` (stereo not drawn), the activation is reported as -0.828%.
`COc1ccc(-c2csc3ncc(C(=O)N(C)C(C)C)c(=O)n23)cc1` was tested, and the activation was 1.24%.
With `Cc1ccc(OCC(=O)Nc2ccc(C)c(Cl)c2)cc1C` the activation was 1.59%.
`Cc1ccc(S(=O)(=O)N/N=C/c2ccc(N(C)C)c(Br)c2)cc1` showed an activation of -1.16%.
With `O=C(CCn1nnc2ccccc21)N/N=C/c1ccc2ccccc2c1` the activation was -0.0304%.
In the case of `CCN1CCN(C(=O)C(C)Oc2ccc(Cl)cc2Cl)CC1` (stereo not drawn), the activation is reported as -0.795%.
`COc1ccc(OC)c(-c2cc(Cl)c3c(c2)CC(CNC(=O)CSC)O3)c1` (stereo not drawn) gave an activation of 0.143%.
With `COc1ccc(CCNC(=O)c2ccccc2C(=O)O)cc1OC` the activation was -1.14%.
With `CCCCNC(=O)C1(c2ccc(OC)cc2)CCOCC1` the activation was 7.05% (active).
`CCOc1ccc(OCCOCCN2CC(C)OC(C)C2)cc1` (stereo not drawn) showed an activation of -1.18%.
With `Cc1ccc(C(=O)N/N=C\c2ccccc2O)cn1` the activation was -0.843%.
`CCN(CC)CCOC(=O)c1ccc(OC)cc1OCCN(CC)CC` was tested, and the activation was 1.9%.
`COc1cc(Nc2ccc(-n3cc(CC(=O)NCCCN4CCCC4=O)c4ccccc43)nn2)cc(OC)c1OC` gave an activation of -1.03%.
With `CCOC1=C/C(=C/c2c(N)n3nc(N4CCCC4)sc3nc2=O)C=CC1=O` the activation was -1.93%.
For `O=C(CCc1ccccc1)Nc1cccc(C(=O)N2CCOCC2)c1`, the activation was 11.5% (active).
`CCOc1ccc(C2C(C#N)=C(N)N(c3sc4c(c3C#N)CCCC4)C3=C2C(=O)CC(C)(C)C3)cc1` (stereo not drawn) gave an activation of -0.802%.
In the case of `C/C(=N\Nc1nc2c(c(=O)[nH]c(=O)n2C)n1CC(C)O)c1ccc(O)cc1` (stereo not drawn), the activation is reported as -2.73%.
For `Cn1c2ccccc2c2nnc(SCCCCC(=O)Nc3cccc4ccccc34)nc21`, the activation was -1.31%.
For `O=C1N[C@@H](Cc2ccccc2)C(=O)N2CCN(C(=O)c3ccc(OC(F)(F)F)cc3)C[C@H]12`, the activation was -1.02%.
